Each structure is given as a SMILES string. Screen size: about 52,000 compounds; about 4,300 (8.3%) were called active. This excerpt belongs to a sample that is enriched for actives. Unmarked numbers belong to inactive results. Rule as the data show it: active = survival mostly below about 52% (no sharp cut-off); inactive = mostly above about 56%.

In this assay the test system is DeltatarO mutant. Put plainly: S. aureus survival, RN4220 and DeltatarO strains – OD600, teichoic acid synthesis inhibitors, primary screen (AID 463173). The following applies: S. aureus RN4220 wild type/DeltatarO growth, OD600, 18 h, stronger effect = lower value, screened at 18.75 µg/mL (by protocol).
Turning to `CCOC(=O)Cn1c(=O)n(CC2CCCO2)c2nc(-c3ccc(C)cc3)nc(C(N)=O)c21` (stereo not drawn), the survival was 67%.
Then `CC1=C(C(=O)Nc2cccnc2)C(c2ccccc2)n2nc(SCc3ccccc3)nc2N1` (stereo not drawn), with 74%; and `CCOc1ccc(-c2nnc(SCC(=O)Nc3cccc(C#N)c3)o2)cc1`, with 48% (active); and `COc1cccc(CNC(=O)Cn2c(=O)oc3cc(S(=O)(=O)N4CCCC4)ccc32)c1`, with 122%.
Then `CN(C)c1ccc(NC(=O)CSC2=Nc3ccccc3C3=NC(CCC(=O)NCc4cccs4)C(=O)N23)cc1` (stereo not drawn), with 75%.
Then `COc1ccc(CCC(=O)NC2CC(=O)N(c3ccccc3)C2)cc1` (stereo not drawn), with 126%.
Consider `CCOc1ccc(-c2c(C)nn3c(C)c(C(=O)NCc4cccc(OC)c4)cnc23)cc1OCC`, for which the survival is 77%.
With `COc1ccc(Cl)cc1NC(=O)CCc1c(C)nc2c(c1C)c(=O)n(C)c(=O)n2C` the figure was 94%; with `CCOC(=O)/C(C)=C1\NC(C)(C)Cc2ccccc21`, 92%; with `COc1ccc(-c2nc(CSCC(=O)NCCc3ccccc3)c(C)o2)cc1`, 86%.
With `CCC(NC(C)=O)c1ccccc1` (stereo not drawn) the figure was 71%; with `O=C(Nc1cccnc1)c1ccccc1Oc1ccccc1`, 65% (active).
Turning to `O=C(CCc1ccccc1)NCc1nc2cccnc2n1Cc1ccc(F)cc1`, the survival was -4% (active).
Then `Cc1nc2ccccn2c(=O)c1NC(=O)c1ccc(F)c(F)c1`, with 99%; and `CCC(C)NC(=O)c1cn(CC)c2ccc(S(=O)(=O)N3CCCCC3)cc2c1=O` (stereo not drawn), with 84%; and `Cc1ccc(-c2nnc(NC(=O)c3ccc4c(c3)OCCO4)o2)c(C)c1`, with 96%.
With `CCC1CN(C(=O)N2CCC(C(=O)NCc3cccc(C)c3)CC2)c2ccccc2O1` (stereo not drawn) the figure was 77%; with `COc1ccc(-c2nc3cnccn3c2NCc2ccc3c(c2)OCO3)cc1CN1CCOCC1`, 88%; with `Cc1ccc(CCNC(=O)CN(c2ccc(C(C)C)cc2)S(=O)(=O)c2c(C)nn(C)c2C)cc1`, 68%.
Then `COc1ccccc1N1CCN(S(=O)(=O)c2ccc(S(=O)(=O)NC3CCCC3)cc2)CC1`, with 55% (active); and `Cc1ccccc1Cn1c(=O)n(CCCCCC(=O)NCc2ccc3c(c2)OCO3)c(=O)c2sccc21`, with 101%; and `O=C(CC(c1ccccc1)c1ccccc1)N1CCN(Cc2ccc3c(c2)OCO3)CC1`, with 67%.
Turning to `CC(C)(C)Nc1nc(OCC#N)nc(N2CCOCC2)n1`, the survival is 113%.
Then `CC(C)c1ccc(Cn2c(COc3ccccc3)nc3ccccc32)cc1`, with -1% (active); and `O=C(c1cc2sccc2n1Cc1ccccc1)N(Cc1ccco1)Cc1cccs1`, with 96%.
With `Cc1cccc(NC(=O)c2sc3nc(-c4cc5ccc(O)cc5oc4=O)[nH]c(=O)c3c2C)c1` the figure was 46%; with `CCN(c1ccccc1C)S(=O)(=O)c1nnc(NC(=O)c2ccco2)s1`, 41% (active); with `O=C(Cn1cc(C(=O)c2ccco2)c2ccccc21)Nc1ccc(Br)cc1`, 88%.
Regarding `Cc1oc2ccc(O)c(CN(C)Cc3ccccc3)c2c1C(=O)Nc1cccc(C(F)(F)F)c1`, the survival is 6% (active).
With `O=C(NCCO)c1ccc(-c2nnc(Nc3ccc(OC(F)(F)Cl)cc3)c3ccccc23)cc1` the figure was 72%; with `COc1ccc(N2CCN(S(=O)(=O)CCNC(=O)c3ccc(C(F)(F)F)cc3)CC2)cc1`, 99%; with `Cc1cccn2c(=O)c(C(=O)NCCc3ccc(S(N)(=O)=O)cc3)c(O)nc12`, 51%.
With `COc1cccc(-c2noc(COc3ccccc3Cl)n2)c1` the figure was 81%; with `O=C(CSc1nc2c([nH]c3ccccc32)c(=O)n1-c1ccc(Cl)cc1)NC1CCCCC1`, 87%.
With `Cc1cccc(C(=O)Nc2c3c(nn2-c2ccc(Cl)cc2)CS(=O)(=O)C3)c1` the figure was 74%.
Turning to `O=C(Nc1ccc2oc(-c3ccc(Br)cc3)nc2c1)c1cc2ccccc2o1`, the survival is 55%.
With `CCOC(=O)c1ccc2c(c1)N(CC#N)C(=O)C(C)(C)O2` the figure was 94%; with `O=C(CSc1c2c(nc3cc(Cl)ccc13)CCCC2)NCc1ccccc1Cl`, 75%; with `Cc1ccc2oc(=O)c3cnn(CC(=O)N4CCN(c5ccc(F)cc5)CC4)c3c2c1`, 106%.
With `COc1cccc(-n2c(=O)c3c(C)c(C(=O)N(C)C)sc3n(Cc3ccc(F)cc3Cl)c2=O)c1` the figure was 92%; with `Cc1ccc(-c2cn3c(n2)sc2cc(C(=O)NCCCN4CCCCC4)ccc23)cc1`, -3% (active).
Then `COc1cccc(OCc2nc3ccccc3n2CCOc2cccc(C)c2)c1`, with 44% (active); and `CCC1CN(C(=O)NCc2cccc(OC)c2)c2cc(Cl)ccc2O1` (stereo not drawn), with 43% (active).
Take `COc1ccc2c(c1)c1c(c(=O)n(CCc3ccccc3)c(=O)n1Cc1cccc(F)c1)n2C`: the survival is 67%.
Turning to `CC(C)c1ccc(Nc2c(-c3ccc(N(C)C)cc3)nc3cnccn23)cc1`, the survival was 43% (active).
Then `COc1ccc(CCNC(=O)C(=O)NCC(c2cccs2)S(=O)(=O)c2ccc(C)cc2)cc1` (stereo not drawn), with 69%.
With `O=C(CN1CCN(S(=O)(=O)c2cc(Cl)ccc2Cl)CC1)Nc1cccc(F)c1` the figure was 92%; with `Cc1ccc(C(=O)Nc2ccc(-n3c(C)nc4ccccc4c3=O)cc2)cc1[N+](=O)[O-]`, 117%; with `CCOc1ccc(C(=O)Nc2ccc(NC(=O)c3ccccc3)cc2)cc1Br`, 85%.
Then `CC(C)(C)c1cc(CN2CCOCC2)c(C(=O)O)o1`, with 92%; and `CCN(c1cc(C)cc(C)c1)S(=O)(=O)c1nnc(NC(=O)C2CCCCC2)s1`, with 105%; and `COc1ccc(CC(=O)Nc2sc3c(c2C(=O)Nc2c(C)cccc2C)CCCCC3)cc1`, with 47% (active).
For the molecule `Cc1ccc(Cl)cc1N1CCN(C(=O)C2CCN(Cc3nc(-c4ccc(Cl)cc4)oc3C)CC2)CC1`, the survival was -9% (active).
Then `COc1ccc(-c2nnc(SCC#N)o2)cc1`, with 74%; and `COc1ccc(CNc2oc(-c3ccc(COc4ccccc4C)o3)nc2C#N)cc1`, with 50%.
With `Cc1cc(C)nc(SCc2noc(-c3ccc(Cl)cc3)n2)n1` the figure was 97%.
Then `COc1cccc(CNC(=O)CSc2c3c(nc4ccc(Cl)cc24)CCCC3)c1OC`, with 62%; and `CC1=C(C(=O)Nc2ccc(C)cc2C)C(c2sccc2C)n2ncnc2N1` (stereo not drawn), with 68%; and `O=C(c1ccccc1Cl)n1nc(-c2cccnc2)nc1NCc1ccc(F)cc1`, with 55%.
With `COC(=O)c1ccc(NC(=O)Cn2c(=O)oc3ccccc32)cc1`, the survival was 69%.
On to `CCOC(=O)c1c(NC(=O)c2cc3nc(-c4ccc(OC)cc4)cc(C(F)(F)F)n3n2)sc2c1CCC(C)C2` (stereo not drawn), for which the survival is 95%.
As for `COc1ccc(Br)cc1CNC(=O)c1cnc2sc(N3CCC(C)CC3)nn2c1=O`, the survival is 78%.
With `O=C(O)Cn1nnnc1SCC(=O)Nc1ccc(F)cc1F` the figure was 75%; with `O=C(O)/C=C/C(=O)Nc1nnc(-c2ccccc2F)s1`, 97%; with `O=C(CCCn1c(=O)c2sccc2n(Cc2c(F)cccc2Cl)c1=O)NCc1ccccc1`, 138%.
With `COC(=O)c1c(NC(=O)COc2ccc(Cl)cc2)sc(C)c1C` the figure was 67%; with `Fc1cccc(Cl)c1Cn1c(-c2cccs2)nc2ccccc21`, 21% (active).
With `COc1ccc(Cn2c(=O)[nH]c3cc(C(=O)N4CCN(c5cccc(OC)c5)CC4)ccc3c2=O)cc1` the figure was 63%.
As for `CCOC(=O)c1cc2c(=O)n3ccccc3nc2n(CC2CCCO2)c1=NC(=O)c1ccccc1C` (stereo not drawn), the survival was 43% (active).
With `COc1cccc(N2C(=O)CSC23C(=O)N(Cc2ccccc2)c2ccccc23)c1` (stereo not drawn) the figure was 80%; with `CC(C)(C)OC(=O)N1CCC(c2c(C(=O)N3CCN(c4ncccn4)CC3)cnn2-c2ccc(F)cc2F)CC1`, 6% (active).
Then `Cc1cn2c(=O)cc(COC(=O)c3cccc(NC(=O)c4ccccc4Cl)c3)nc2s1`, with 102%; and `N#Cc1c(NC(=O)c2ccccc2)oc(-c2ccccc2)c1-c1ccccc1`, with 56%.
With `COc1ccc2[nH]c(=O)c(CN(C(=O)Nc3ccccc3)C3CCCC3)cc2c1` the figure was 78%; with `C#CCn1c(O)c(N=NC(=O)c2ccccc2-n2cccc2)c2ccccc21`, 60%; with `CCOC(=O)c1ccc(N2C(=O)c3n[nH]c(-c4ccco4)c3C2c2ccc(O)c(OCC)c2)cc1` (stereo not drawn), 69%.
In the case of `CSc1ccc(C2c3c(oc4ccc(F)cc4c3=O)C(=O)N2c2ccc(C)cn2)cc1` (stereo not drawn), the survival was 81%.
Then `COc1ccc(Cn2c(=O)n(-c3ccc(C)cc3)c(=O)c3c2c2cc(C)ccc2n3C)cc1`, with 100%; and `Cc1oc(-c2ccccc2F)nc1CSCC(=O)N1CCN(c2ccccc2)CC1`, with 62%.
With `Cc1cc(C)n(-c2nc(C)c(C)c(=O)n2CC(=O)Nc2ccc(Cl)c(Cl)c2)n1` the figure was 82%; with `COc1ccc(C2=C(N3CCN(c4cc(C)ccc4C)CC3)c3ccccc3C2=O)cc1`, 28% (active); with `CCOC(=O)CNS(=O)(=O)c1cc(-c2nnc(Nc3cccc(O)c3)c3ccccc23)ccc1C`, 39% (active).
With `COc1cc(OC)cc(C(=O)NCC(c2cccs2)S(=O)(=O)c2ccc(F)c(C)c2)c1` (stereo not drawn) the figure was 100%; with `Cc1ccc2c(=O)cc(C(=O)Nc3sc4c(c3C(=O)NCC3CCCO3)CCCC4)oc2c1` (stereo not drawn), 71%; with `COc1cccc(-c2nc(CSCC(=O)NCCc3ccc(Cl)cc3)c(C)o2)c1`, -4% (active).
Consider `Cc1csc2nc(COC(=O)COc3ccccc3F)cc(=O)n12`, for which the survival is 64%.
With `COC(=O)CSc1nnc(C2CCCCC2)n1Cc1ccccc1`, the survival is 116%.
Then `CCc1ccc(-c2cn3c(n2)sc2cc(C(=O)NC4CCCCC4)ccc23)cc1`, with 87%.
Then `O=C(NC1CC1)c1ccc(Cn2c(SCc3ccc(F)cc3)nc3cccnc32)cc1`, with 78%; and `COc1cccc(CNC(=O)c2ccc3c(c2)N(Cc2ccc(F)cc2Cl)C(=O)c2ccccc2S3)c1`, with 25% (active); and `CCS/C=C/C#CC1(O)CCCCC1`, with 90%.
Then `O=C(CNCc1ccco1)Nc1cccc(OC(F)(F)F)c1`, with 99%; and `Cc1ccc(NC(=O)CN2C(=O)C(C)(C)c3ccccc32)cc1`, with 78%.

Values taken from PubChem BioAssay AID463173 (ICCB-Longwood Screening Facility, Harvard Medical School, 2010).
